# Screening data: PubChem BioAssay, several laboratories
# Shown are actives, neighbours in structure and some others; about 3.8% of the full set was active somewhere.
# Mtb FBA inh = Mtb FBA enzyme inhibitors, primary screen, biochemical, fluorescence, strain H37Rv; Fructose-bisphosphate aldolase (Mycobacterium tuberculosis (strain ATCC 25618 / H37Rv)), …; purified M. tuberculosis FBA, fluorescence read-out; inhibition, % at 1 µM; actives 2.3% (n = 360,000); in the data active = inhibition above about 27%;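 note: 0% = vehicle and 100% = reference inhibitor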
# Target sequence (P9WQA3 whole entry, looked up): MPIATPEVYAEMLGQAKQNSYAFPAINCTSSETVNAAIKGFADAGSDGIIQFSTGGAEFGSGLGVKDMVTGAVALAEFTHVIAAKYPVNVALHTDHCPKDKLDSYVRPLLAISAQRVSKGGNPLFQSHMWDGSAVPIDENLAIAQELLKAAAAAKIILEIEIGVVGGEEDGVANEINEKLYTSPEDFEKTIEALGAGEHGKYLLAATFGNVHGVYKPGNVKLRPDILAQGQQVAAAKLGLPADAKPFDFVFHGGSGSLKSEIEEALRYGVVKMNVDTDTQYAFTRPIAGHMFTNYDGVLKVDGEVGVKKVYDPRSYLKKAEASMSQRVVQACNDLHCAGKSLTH
# GDH-TPI counter = GDH-TPI coupling enzyme inhibitors, primary screen, artefact control for M. tuberculosis FBA inhibitor project, biochemical, absorbance, full deck | GDH-TPI coupled enzyme counterscreen, NADH absorbance | inhibition, % at 4.8 µM | actives 1.2% (n = 360,000) | AID 588335, 2011; in the data active = inhibition above about 30%;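 note: 0% = DMSO wells and 100% = wells lacking the enzyme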
# PrPC TRFRET = inhibitors of human cell surface prion protein PrPC, primary screen, cell-based, TR-FRET; Major prion protein (Homo sapiens), P04156; TR-FRET read-out; inhibition, % at 13.8 µM; actives 0.43% (n = 370,000); AID 720596, 2013; in the data active = inhibition above about 24%; note: 0% = median of the test wells and 100% = reference compound wells
# PrP 5UTR inh = inhibition of PrP 5' UTR reporter expression | cell-based PrP 5' UTR mRNA reporter, plate reader | inhibition, % (concentration not given with the values) | AID 488862, 2010 | actives 0.35% (n = 340,000); in the data active = inhibition above about 52%; note: 0 = median of the neutral control wells
# Mtb hypoxia inh = PubChem AID 1159583 | M. tuberculosis hypoxia-regulated fluorescent reporter, fluorescence | fluorescence inhibition, % (test concentration not listed) | actives 0.1% (n = 300,000); in the data active = fluorescence inhibition mostly above about 23%, no sharp cut-off; inactive = mostly below about 17%
# Y pestis TopoI = Yersinia pestis topoisomerase I inhibitors, primary screen, biochemical, cleavage product accumulation, plate reader, single point; Y. pestis Topo-I cleavage product accumulation; actives 0.064% (n = 360,000); AID 504884, 2011; activity, % at 10 µM; in the data active = activity above about 50%, passing the limit was not always enough
# Active calls of the source: *; · = not tested or not shown; + = active, no number.
SMILES,Mtb FBA inh,GDH-TPI counter,PrPC TRFRET,PrP 5UTR inh,Mtb hypoxia inh,Y pestis TopoI
Cc1c(Cc2ccccc2)c(=O)oc2c(O)c(O)ccc12,1,5,-6,-1,-1,-5
CCOc1cc(/C=N/NC(=O)C(=O)NC2CC2)cc(Br)c1O,1,33*,-5,-18,·,-2
O=C(NCc1ccccn1)c1ccc(=O)oc1,8,38*,-4,-7,7,-6
COc1ccc(C(=O)N/C(=C\c2cn(C)c3ccccc23)C(=O)N2CCOCC2)cc1,2,32*,6,3,-4,9
COc1cccc(C=N[C@@H](CO)[C@@H](O)c2ccc([N+](=O)[O-])cc2)c1O,-5,4,-10,3,-3,3
CCCCCC(=O)N1CC2(CC(c3cccc(NC(=O)CC(c4ccccc4)c4ccccc4)c3)=NO2)CC1C(N)=O (stereo unspecified),·,·,·,·,7,·
Cc1onc(-c2ccccc2)c1C(=O)NN=Cc1cn(C)c2ccccc12,·,·,·,·,-4,·
Cc1ccc(NC(=O)C2CC(=O)N/C(=N/N=C/c3ccco3)S2)cc1C (stereo unspecified),-2,52*,·,4,·,3
COCCCn1c(-c2ccc(Cl)cc2)n[nH]c1=S,28*,11,-3,-12,·,-4
CC12CC[C@H]3[C@@H](CCC4(O)C[C@H](O)CCC34/C=N/NC(=O)c3ccccc3Cl)C1(O)CCC2C1=CC(=O)OC1 (stereo partly specified),5,-5,-3,-31,·,6
Oc1ccc(C(=Nc2ccccc2)c2ccccc2)c(O)c1,-2,45*,-6,4,12,7
CCc1ccc2oc(=O)cc(CN3CCN(Cc4ccccc4)CC3)c2c1,1,6,-1,-22,4,8
COc1cc2ccccc2cc1C(=O)Nc1nccs1,13,5,-11,-33,10,11
Cc1cc(=O)n2c3ccccc3n(CC(O)CN3CCCCC3)c2c1C#N (stereo unspecified),20,50*,-11,-20,6,1
CC(=NNC(=O)c1ccccc1)c1ccc(NC(=O)C(F)(F)F)cc1,·,·,·,·,12,·
Cc1nc2ccccc2c(=O)n1/N=C/c1ccc(N(C)C)cc1,0,41*,4,-31,·,2
CCn1c(SCC(=O)c2ccc(NS(=O)(=O)c3ccccc3)cc2)nnc1-c1cccs1,8,34*,-3,0,1,-14
COc1cccc(C(=O)NCC(=O)NN=Cc2cn[nH]c2-c2ccccc2)c1,·,·,·,·,7,·
CN(C)/C=C/C(=O)c1ccc(Cl)c([N+](=O)[O-])c1,-2,31*,-6,-14,1,-9
CCn1c(O)c(/C=N/NC(=O)c2ccncc2)c(=O)[nH]c1=S,7,17,0,-18,·,-2
CCC(NC(=O)Cc1c(C)c2cc3c(cc2oc1=O)OC(C)(C)CC3)C(=O)O (stereo unspecified),+,23,-5,-22,17,-3
Cn1c(C=NNc2nc3ccccc3[nH]2)nc2ccccc21,·,·,·,·,-10,·
COc1ccc(C2C=C(c3ccccc3)Nc3ncnn32)cc1 (stereo unspecified),118*,14,-11,-1,·,-1
COc1ccc(C=NNC(=S)NCc2ccccc2)cc1OC,·,·,·,·,11,·
CC(=O)c1cccc(NC(=O)/C(=C\c2ccco2)NC(=O)c2cccs2)c1,-11,32*,-9,0,4,-5
Cc1ccnc(N/C=C(/NC(=O)c2ccccc2)C(=O)N/N=C\c2ccc(Cl)cc2)n1,-5,91*,7,-13,·,28
C#CCOCCOCCOCCNc1nc(N2CCN(C(=O)CCCCCCCCCCNC(=O)Cn3cc(CCCCCN)nn3)CC2)nc(N2CCN(C(=O)CCCCCCCCCCNC(=O)C(CO)n3cc(CCCCCN)nn3)CC2)n1 (stereo unspecified),·,·,·,·,10,·
Cc1cccn2c(=O)c(C=NO)c(Nc3ccccc3F)nc12,·,·,·,·,8,·
